Assay outcomes: PubChem BioAssay, National Center for Advancing Translational Sciences (NCATS)
A selection: hits, their analogues and other compounds. The true share with any hit is near 3.2%.
USP2a inh – inhibitors of human ubiquitin-specific protease USP2a; Potency, µM (highest dose often 38.3 µM), inactives show top-dose activity change, negative = inhibition, actives largely listed as inhibitors; USP2 core, Ub-CHOP2 coupled fluorogenic reporter, 485/531; 330,000 compounds, 0.01% hits; AID 463254; O75604;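 also: potency is read from the fitted curve at half-maximal effect; plate controls were DMSO wells for no effect and full inhibition by NEM control for full effect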
Target sequence (O75604 whole entry, looked up): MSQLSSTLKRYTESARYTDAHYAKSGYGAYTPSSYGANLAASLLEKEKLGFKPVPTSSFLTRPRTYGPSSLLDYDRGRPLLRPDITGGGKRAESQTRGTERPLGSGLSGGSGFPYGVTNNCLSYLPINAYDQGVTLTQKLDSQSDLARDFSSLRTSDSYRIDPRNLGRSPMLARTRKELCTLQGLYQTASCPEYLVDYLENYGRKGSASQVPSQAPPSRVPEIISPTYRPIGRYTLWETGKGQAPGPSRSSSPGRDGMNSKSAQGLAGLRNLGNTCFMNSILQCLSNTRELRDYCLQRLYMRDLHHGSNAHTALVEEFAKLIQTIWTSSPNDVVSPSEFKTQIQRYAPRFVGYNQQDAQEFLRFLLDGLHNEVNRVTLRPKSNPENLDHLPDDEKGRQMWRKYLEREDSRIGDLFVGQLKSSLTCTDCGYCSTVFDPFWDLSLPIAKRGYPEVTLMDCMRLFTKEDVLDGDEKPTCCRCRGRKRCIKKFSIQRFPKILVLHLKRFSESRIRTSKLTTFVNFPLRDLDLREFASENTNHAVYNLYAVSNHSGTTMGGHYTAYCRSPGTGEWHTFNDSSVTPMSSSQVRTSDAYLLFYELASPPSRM
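Cell-free coupled assay: 10nM USP2 core preincubated 30min RT with compound in Tris-HCl pH 8.0/CaCl2/CHAPS buffer, then 25nM Ub-CHOP2 and 25nM reporter substrate; fluorescence (Ex 485/Em 531) read after 60min RT, normalized to NEM inhibition, concentration-response curves fitted.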
PLK1 PBD inh – PLK1 (human) polo-box domain binding inhibition; P53350; 360,000 compounds, 2.8% hits; Plk1 PBD binding of FITC phosphopeptide, fluorescence polarization; Potency, µM, inactives show max response, negative = inhibition, most hits filed as inhibitors; also: potency is read from the fitted curve at half-maximal effect; series mostly up to about 57 µM; % is scaled to controls: 0 for no effect and ±100 for the full control effect; nearly all actives have a fitted effect of over 65% in size
GALK inhibitor – galactokinase (human) inhibition | Potency, µM (doses to about 57.5 µM), for the others: top-dose activity change, negative = inhibition, usual class: inhibitors | 270,000 compounds, 0.007% hits | Purified GALK, Kinase-Glo residual ATP luminescence; also: potency is read from the fitted curve at half-maximal effect; % is scaled to controls: 0 for no effect and ±100 for the full control effect
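ATP-depletion format; final 35 uM ATP, 100 uM D-galactose, 5 nM enzyme; pH 8.0 HEPES/Mg2+ buffer; 60 min RT; luminescence read 10 min after detection reagent.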
VDR inhibitor – blocks the human vitamin D receptor; AID 504847; Potency, µM, for inactives: max response, negative = inhibition, hits mostly inhibitors; 400,000 compounds, 0.93% hits; P11473; VDR-SRC2-3 peptide fluorescence polarization, 2 h; also: potency is read from the fitted curve at half-maximal effect; % is scaled to controls: 0 for no effect and ±100 for the full control effect
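Signal is fluorescence polarization, reporting how far test compounds block the interaction of VDR with the SRC2-3 coregulator peptide after a 2 h room-temperature incubation.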
Coupling enz – coupling enzyme interference in Giardia aldolase counter-screen; coupling enzyme system counterscreen, AmpLite Red fluorescence; activity change, negative = inhibition, % at 58.2 µM, hits read low; 290,000 compounds, 0.67% hits; AID 2472; in the data active = activity change below about -30%; also: % is scaled to controls: 0 for no effect and ±100 for the full control effect
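Coupling enzymes only (glyceraldehyde-3-phosphate) + compound, at 57.5 uM final, 10 min RT; add substrate/coupling/AmpLite Red mix, 20 min RT; fluorescence ex 525/em 598 nm. Actives flag coupling-system interference.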
USP1-UAF1 inh – blocks the human USP1/UAF1 deubiquitinase complex. O94782. recombinant USP1/UAF1, Ub-Rhodamine cleavage fluorescence. Potency, µM (series often up to 57.1 µM), without a hit: at the highest dose activity change, negative = inhibition, actives largely listed as inhibitors. 390,000 compounds, 0.23% hits; also: potency is read from the fitted curve at half-maximal effect; % is scaled to controls: 0 for no effect and ±100 for the full control effect; nearly all actives have a fitted effect of over 60% in size
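1 nM enzyme complex + cpd, 15 min RT; start with Ub-Rho 150nM final; kinetic fluorescence ex 480/em 540, 6 reads q60 s. Buffer 50mM HEPES pH 7.8, 0.5mM EDTA, 0.1 mg/ml BSA, 1mM TCEP, 0.01% Tween-20.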
VDR confirm – confirmation of human vitamin D receptor inhibitors | shares compounds with VDR inhibitor | VDR-coactivator inhibition assay, qHTS confirmation | 840 compounds, 89% hits | Potency, µM, usual class: inhibitors; also: potency is read from the fitted curve at half-maximal effect
VDR FP fluor – confirmation of human VDR-coactivator binding inhibitors, fluorescein label; VDR-coactivator binding, fluorescein fluorescence polarization; AID 602200; shares compounds with VDR inhibitor; 840 compounds, 48% hits; Potency, µM (doses to about 57.1 µM), for the others: at the top dose activity change, negative = inhibition, usual class: inhibitors; also: potency is read from the fitted curve at half-maximal effect
VDR bla – confirmation of human vitamin D receptor inhibitors in reporter cells | shares compounds with VDR inhibitor | VDR beta-lactamase reporter cells, FRET ratio; cells co-treated with VDR agonist LG190178 | Potency, µM (series often up to 46.1 µM), for inactives: at the highest dose activity change, negative = inhibition, most hits filed as inhibitors | 840 compounds, 23% hits | AID 602202; also: potency is read from the fitted curve at half-maximal effect; % is scaled to controls: 0 for no effect and ±100 for the full control effect
VDR cytotox – counter-screen for vitamin D receptor inhibitors: cytotoxicity; shares compounds with VDR inhibitor; cytotoxicity counter-screen, cell viability, qHTS; Potency, µM (highest dose often 48.3 µM), inactives show at the highest dose activity change, negative = cytotoxicity, hits mostly cytotoxic; 840 compounds, 18% hits; AID 602204;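 also: potency is read from the fitted curve at half-maximal effect; plate controls were DMSO for no effect and high-concentration cycloheximide for full effect; nearly all actives have a fitted effect of over 75% in size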
Starred values were filed as active, the others as inactive; ? = inconclusive; . = no result shown. Unless noted, calls follow the shape of the dose curve; as a rule, active = well fitted curve in the direction sought with a large enough effect; inconclusive = small, poorly fitted or top-dose-only effect, or another doubt; inactive = no such curve, though single readings can be large; an effect the other way counts as inactive or inconclusive.

SMILES	USP2a inh	PLK1 PBD inh	GALK inhibitor	VDR inhibitor	Coupling enz	USP1-UAF1 inh	VDR confirm	VDR FP fluor	VDR bla	VDR cytotox
CCOc1ccc(/C=C/C(=O)c2c(O)c3ccccc3oc2=O)cc1	-2.1%	-11.6%	2.8%	8.91µM*	7.4	-16.9%	8.44*	171.0%	-19.3%	?
COc1ccc(CC(=O)OCC(=O)N2CCCC(C)C2)cc1 (stereo unspecified)	-1.0%	-5.6%	-1.7%	3.3%	-0.7	-11.9%	.	.	.	.
Cc1cccn2c(=O)c(/C=C(\C#N)C(=O)NC3CCS(=O)(=O)C3)c(N3CCC(C)CC3)nc12 (stereo unspecified)	-1.0%	1.0%	0.1%	-2.9%	-2.6	-5.4%	.	.	.	.
O=C(COc1ccccc1/C=C\c1[nH]c(=O)[nH]c(=O)c1[N+](=O)[O-])Nc1ccccc1	0.0%	-12.4%	?	20µM*	0.8	-24.8%	4.23*	?	0.1%	?
Cc1cc(O)c(C(=O)/C=C/c2ccc(C(C)C)cc2)c(=O)o1	3.3%	-15.3%	.	?	5.0	-21.4%	6.31*	?	?	6.9%
Cc1cc(C)c2c(=O)n(CC(=O)N3CCC(Cc4ccccc4)CC3)sc2n1	1.4%	.	-1.6%	.	4.1	.	.	.	.	.
O=C(ON=C1CCN(S(=O)(=O)c2ccccc2)CC1)c1ccc(F)cc1	1.1%	-1.4%	-3.3%	11.4%	-2.6	-20.4%	.	.	.	.
Cc1ccc(N(CC(=O)NC(C)(C)C)C(=O)CCC(=O)Nc2ccccn2)c(C)c1	.	-5.3%	.	.	.	-21.0%	.	.	.	.
CC1=C(C)CS(=O)N(S(=O)(=O)c2ccccc2)C1 (stereo unspecified)	-0.1%	1.5µM*	-0.2%	3.16µM*	-0.4	-17.4%	3.77*	?	7.6%	0.5%
CCOc1ccc(/C=C/C(=O)c2c(O)cc(C)oc2=O)cc1	-29.3%	0.3%	-0.4%	?	1.9	-16.9%	15.8*	25.1µM*	?	11.9µM*
CC(=O)NC1C(=O)N(CCc2ccccc2)c2ccc(Br)cc21 (stereo unspecified)	-7.5%	-6.0%	1.3%	4.6%	-4.9	-13.5%	.	.	.	.
CCOC(=O)Cn1nnc(-c2ccc(SC)cc2)n1	4.0%	-0.9%	-2.6%	13.0%	4.4	-6.3%	.	.	.	.
Cn1c(/C=C/c2ccccc2[N+](=O)[O-])nc2ccccc2c1=O	0.8%	-3.8%	-2.1%	-2.8%	-4.0	-3.4%	.	.	.	.
COc1cccc(/C=C/c2[nH]c(=O)[nH]c(=O)c2[N+](=O)[O-])c1O	2.2%	?	-5.9%	22.4µM*	9.9	-13.1%	21.2*	?	13.9%	24.2%
O=c1c(Cl)c(Cl)cnn1Cc1nnc(-c2ccc(Cl)cc2)o1	0.2%	?	-3.1%	?	3.3	-15.9%	?	?	?	?
O=c1[nH]c(/C=C/c2ccccc2Cl)c([N+](=O)[O-])c(=O)[nH]1	-0.2%	-29.0%	0.0%	35.5µM*	15.6	?	18.9*	11.2µM*	17.4%	25.7%
O=C(O)COc1ccc(/C=C/C(=O)c2ccc(C3CCCCC3)cc2)cc1	1.4%	23.8µM*	0.1%	?	8.3	?	7.08*	12.6µM*	?	-8.3%
